In PubChem BioAssay:
The source made the active and inactive calls.

Tests used:
[1] = binders of probe aFSTL3 on microarray, primary screen, stem cell growth factor project, biochemical, small-molecule microarray, fluorescence 635/667 (AID 1064); conditions: higher = more signal;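 note: measures binding of the biotinylated anti-FSTL3 antibody to printed compounds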
[2] = binders from COS7 lysate, DM2A8 probe, primary screen, torsin A project, cell lysate, small-molecule microarray, fluorescence 635/667 (AID 1065); conditions: higher = more signal, COS7 lysate expressing mutant human TOR1A
[3] = binders of probe aFGF2 on microarray, primary screen, stem cell growth factor project, biochemical, small-molecule microarray, fluorescence 635/667 (AID 1067); conditions: higher = more signal;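 note: measures binding of biotinylated aFGF2 protein to printed compounds on slides; z-score merges feature fluorescence and signal-to-noise across triplicate slides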
[4] = binders of probe aFGF10 on microarray, primary screen, stem cell growth factor project, biochemical, small-molecule microarray, fluorescence 635/667 (AID 1071); conditions: higher = more signal;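 note: score merges 667 nm spot intensity and signal to noise from triplicate slides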
[5] = target: Neurogenic locus notch homolog protein 2 (Homo sapiens) (UniProt Q04721); experiment: Notch2 binders on small-molecule microarrays, primary screen, biochemical, small-molecule microarray, 635 nm fluorescence, stem cell growth factors (AID 1073); conditions: Notch2 binding, higher = more signal
[6] = target: Pro-neuregulin-1, membrane-bound isoform (Homo sapiens) (UniProt Q02297); experiment: NRG1 binders on small-molecule microarrays, primary screen, psychiatric disease protein project, biochemical, small-molecule microarray, fluorescence 635/667 (AID 1075); conditions: NRG1 binding, 635 nm fluorescence, higher = more signal;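 note: score combines 667 nm spot fluorescence with signal to noise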
[7] = system: Neuregulin-1 EGF-like domain; experiment: binders of neuregulin-1 EGF-like domain, primary screen, biochemical, small-molecule microarray, 635 nm fluorescence (AID 1081); conditions: small-molecule microarray binding, higher = more signal;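 note: binding of the protein to compounds printed on small-molecule microarray slides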
[8] = FRG1 promoter luciferase signal modulators, primary screen, FRG1 inhibition for FSHD, cell-based, C2C12 myotubes, firefly/Renilla luciferase, luminescence (AID 1084); conditions: higher = more signal, called active from +8 up or from −8 down
[9] = binders of probe aFST on microarray, primary screen, stem cell growth factor project, biochemical, small-molecule microarray, fluorescence 635/667 (AID 1086); conditions: higher = more signal;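 note: score merges 667 nm fluorescence with signal-to-noise of each printed compound spot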
[10] = binders of probe aHhip on microarray, primary screen, stem cell growth factor project, biochemical, small-molecule microarray, fluorescence 635/667 (AID 1087); conditions: higher = more signal;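 note: score merges spot fluorescence at 667nm with spot signal to noise ratio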
[11] = system: PRMT1 (protein arginine N-methyltransferase 1); experiment: PRMT1 binders on small-molecule microarrays, primary screen, biochemical, small-molecule microarray, 635 nm fluorescence (AID 1088); conditions: small-molecule microarray binding, higher = more signal;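 note: binding of Prmt1 protein to compounds spotted on small-molecule microarray slides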
[12] = yeast growth modulation, basal conditions, primary screen, YJM789 clinical isolate, OD600, 24 h (AID 1089);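 note: growth of clinical yeast isolate S. cerevisiae YJM 789 seeded 1000 cells per well; test concentration not given here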; conditions: S. cerevisiae YJM789 growth, higher = more signal, called active from +8 up or from −8 down
[13] = fission yeast growth modulation, primary screen, strain 972, OD600, 24 h, no modulator (AID 1090);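 note: basal condition with compound alone and no growth modifier present; test concentration not given here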; conditions: S. pombe 972 growth, higher = more signal, called active from +8 up or from −8 down
[14] = S. cerevisiae growth modulation with rapamycin, primary screen, strain BY4716, OD600, 96 h (AID 1091); conditions: higher = more signal, called active from +8 up or from −8 down; note: test concentration not given here
[15] = target: Torsin-1A-interacting protein 2 (Homo sapiens) (UniProt Q8NFQ8); experiment: LULL1 binders on small-molecule microarray, primary screen, cell lysate, human LULL1 lysate, 635/667 nm fluorescence (AID 1092); conditions: hLULL1 lysate binding, 635 nm fluorescence, higher = more signal;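 note: probe is lysate of COS7 cells overexpressing human LULL1; score merges per-feature 667 nm fluorescence with signal-to-noise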
[16] = E. coli growth modulation, two-sided OD650, primary screen, E. coli filamentation project, strain DRC41, 24 h (AID 1093); conditions: OD650, 24 h, higher = more signal, called active from +8 up or from −8 down;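 note: MC1000 strain lacking acrAB efflux and sulA so SOS filamentation is blocked; test concentration not given here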
[17] = small-molecule microarray binders of probe aLefty2, primary screen, biochemical, biotinylated probe, 635/667 nm fluorescence (AID 1094); conditions: higher = more signal;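 note: score merges spot fluorescence near 667 nm with spot signal-to-noise ratio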
[18] = system: Noggin (protein binding on small-molecule microarray); experiment: Noggin binders on small-molecule microarray, primary screen, biochemical, 635/667 nm fluorescence (AID 1095); conditions: 635 nm fluorescence, higher = more signal;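 note: score merges 667 nm feature fluorescence with signal to noise over triplicate slides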
[19] = target: Neurogenic locus notch homolog protein 3 (Homo sapiens) (UniProt Q9UM47); experiment: NOTCH3 binders on small-molecule microarray, primary screen, biochemical, 635/667 nm fluorescence (AID 1096); conditions: NOTCH3 binding, 635 nm fluorescence, higher = more signal
[20] = small-molecule microarray binders of probe aEGFR, primary screen, biochemical, biotinylated probe, 635/667 nm fluorescence (AID 1097); conditions: higher = more signal;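 note: probe is a biotinylated anti-EGFR antibody binding compounds printed on slides; score combines fluorescence near 667 nm and signal to noise of each spot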

Neurogenic locus notch homolog protein 3 (Homo sapiens), sequence (Q9UM47 whole entry, looked up): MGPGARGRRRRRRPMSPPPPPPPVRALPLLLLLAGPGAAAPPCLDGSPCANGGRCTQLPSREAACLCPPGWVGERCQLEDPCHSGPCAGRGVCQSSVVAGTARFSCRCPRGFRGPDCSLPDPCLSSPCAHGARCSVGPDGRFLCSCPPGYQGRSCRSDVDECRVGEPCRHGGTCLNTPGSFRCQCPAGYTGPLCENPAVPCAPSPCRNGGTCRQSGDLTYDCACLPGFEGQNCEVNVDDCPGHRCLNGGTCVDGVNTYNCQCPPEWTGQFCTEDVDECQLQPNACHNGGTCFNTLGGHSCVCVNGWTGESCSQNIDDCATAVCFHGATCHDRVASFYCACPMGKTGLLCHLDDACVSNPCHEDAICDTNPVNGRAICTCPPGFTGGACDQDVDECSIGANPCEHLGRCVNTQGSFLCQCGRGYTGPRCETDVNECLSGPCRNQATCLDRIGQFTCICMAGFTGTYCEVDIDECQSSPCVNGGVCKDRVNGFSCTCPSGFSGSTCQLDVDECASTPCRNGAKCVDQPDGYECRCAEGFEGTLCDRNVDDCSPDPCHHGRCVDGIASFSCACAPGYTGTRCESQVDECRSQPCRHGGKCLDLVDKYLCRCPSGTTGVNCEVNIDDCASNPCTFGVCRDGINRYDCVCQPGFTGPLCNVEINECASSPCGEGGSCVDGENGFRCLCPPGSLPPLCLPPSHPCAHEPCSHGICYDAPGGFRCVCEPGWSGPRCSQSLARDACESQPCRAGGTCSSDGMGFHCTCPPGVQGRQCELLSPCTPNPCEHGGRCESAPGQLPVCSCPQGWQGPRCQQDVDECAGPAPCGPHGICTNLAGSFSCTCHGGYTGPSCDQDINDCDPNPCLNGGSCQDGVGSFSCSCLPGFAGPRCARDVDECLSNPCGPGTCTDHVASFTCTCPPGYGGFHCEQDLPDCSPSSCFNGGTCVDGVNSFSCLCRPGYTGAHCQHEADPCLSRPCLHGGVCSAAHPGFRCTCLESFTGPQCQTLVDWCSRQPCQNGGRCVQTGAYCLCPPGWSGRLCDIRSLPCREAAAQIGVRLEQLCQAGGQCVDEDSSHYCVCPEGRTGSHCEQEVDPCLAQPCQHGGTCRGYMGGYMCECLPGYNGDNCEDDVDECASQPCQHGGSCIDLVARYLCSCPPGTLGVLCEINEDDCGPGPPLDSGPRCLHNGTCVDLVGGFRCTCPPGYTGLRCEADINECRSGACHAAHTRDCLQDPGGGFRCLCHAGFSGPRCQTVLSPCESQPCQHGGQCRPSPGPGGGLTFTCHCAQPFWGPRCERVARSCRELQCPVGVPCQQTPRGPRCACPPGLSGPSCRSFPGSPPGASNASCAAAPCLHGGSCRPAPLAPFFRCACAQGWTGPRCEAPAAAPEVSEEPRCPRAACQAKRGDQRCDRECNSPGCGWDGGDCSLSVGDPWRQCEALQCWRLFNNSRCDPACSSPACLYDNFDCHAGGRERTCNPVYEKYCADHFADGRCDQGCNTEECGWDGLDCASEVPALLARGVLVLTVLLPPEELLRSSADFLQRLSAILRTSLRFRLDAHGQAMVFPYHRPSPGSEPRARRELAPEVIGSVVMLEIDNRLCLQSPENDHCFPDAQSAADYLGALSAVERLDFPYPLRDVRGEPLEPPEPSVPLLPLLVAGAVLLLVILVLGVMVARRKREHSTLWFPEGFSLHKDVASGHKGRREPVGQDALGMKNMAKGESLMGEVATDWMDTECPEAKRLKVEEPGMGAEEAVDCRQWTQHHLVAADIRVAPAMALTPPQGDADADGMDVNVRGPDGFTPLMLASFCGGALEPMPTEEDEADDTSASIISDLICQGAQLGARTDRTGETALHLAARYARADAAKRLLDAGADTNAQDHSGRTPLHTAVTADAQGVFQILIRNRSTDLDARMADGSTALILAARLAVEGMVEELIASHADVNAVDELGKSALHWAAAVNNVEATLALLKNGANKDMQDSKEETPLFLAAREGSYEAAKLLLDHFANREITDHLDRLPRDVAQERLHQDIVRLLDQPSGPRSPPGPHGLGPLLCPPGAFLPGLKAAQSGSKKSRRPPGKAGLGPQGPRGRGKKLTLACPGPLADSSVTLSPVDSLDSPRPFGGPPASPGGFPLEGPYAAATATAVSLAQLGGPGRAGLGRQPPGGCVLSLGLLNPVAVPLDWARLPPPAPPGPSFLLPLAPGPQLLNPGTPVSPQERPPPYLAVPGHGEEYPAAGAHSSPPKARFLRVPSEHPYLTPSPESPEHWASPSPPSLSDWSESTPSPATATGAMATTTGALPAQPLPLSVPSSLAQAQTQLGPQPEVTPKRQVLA
Neurogenic locus notch homolog protein 2 (Homo sapiens), sequence (Q04721 whole entry, looked up, canonical isoform): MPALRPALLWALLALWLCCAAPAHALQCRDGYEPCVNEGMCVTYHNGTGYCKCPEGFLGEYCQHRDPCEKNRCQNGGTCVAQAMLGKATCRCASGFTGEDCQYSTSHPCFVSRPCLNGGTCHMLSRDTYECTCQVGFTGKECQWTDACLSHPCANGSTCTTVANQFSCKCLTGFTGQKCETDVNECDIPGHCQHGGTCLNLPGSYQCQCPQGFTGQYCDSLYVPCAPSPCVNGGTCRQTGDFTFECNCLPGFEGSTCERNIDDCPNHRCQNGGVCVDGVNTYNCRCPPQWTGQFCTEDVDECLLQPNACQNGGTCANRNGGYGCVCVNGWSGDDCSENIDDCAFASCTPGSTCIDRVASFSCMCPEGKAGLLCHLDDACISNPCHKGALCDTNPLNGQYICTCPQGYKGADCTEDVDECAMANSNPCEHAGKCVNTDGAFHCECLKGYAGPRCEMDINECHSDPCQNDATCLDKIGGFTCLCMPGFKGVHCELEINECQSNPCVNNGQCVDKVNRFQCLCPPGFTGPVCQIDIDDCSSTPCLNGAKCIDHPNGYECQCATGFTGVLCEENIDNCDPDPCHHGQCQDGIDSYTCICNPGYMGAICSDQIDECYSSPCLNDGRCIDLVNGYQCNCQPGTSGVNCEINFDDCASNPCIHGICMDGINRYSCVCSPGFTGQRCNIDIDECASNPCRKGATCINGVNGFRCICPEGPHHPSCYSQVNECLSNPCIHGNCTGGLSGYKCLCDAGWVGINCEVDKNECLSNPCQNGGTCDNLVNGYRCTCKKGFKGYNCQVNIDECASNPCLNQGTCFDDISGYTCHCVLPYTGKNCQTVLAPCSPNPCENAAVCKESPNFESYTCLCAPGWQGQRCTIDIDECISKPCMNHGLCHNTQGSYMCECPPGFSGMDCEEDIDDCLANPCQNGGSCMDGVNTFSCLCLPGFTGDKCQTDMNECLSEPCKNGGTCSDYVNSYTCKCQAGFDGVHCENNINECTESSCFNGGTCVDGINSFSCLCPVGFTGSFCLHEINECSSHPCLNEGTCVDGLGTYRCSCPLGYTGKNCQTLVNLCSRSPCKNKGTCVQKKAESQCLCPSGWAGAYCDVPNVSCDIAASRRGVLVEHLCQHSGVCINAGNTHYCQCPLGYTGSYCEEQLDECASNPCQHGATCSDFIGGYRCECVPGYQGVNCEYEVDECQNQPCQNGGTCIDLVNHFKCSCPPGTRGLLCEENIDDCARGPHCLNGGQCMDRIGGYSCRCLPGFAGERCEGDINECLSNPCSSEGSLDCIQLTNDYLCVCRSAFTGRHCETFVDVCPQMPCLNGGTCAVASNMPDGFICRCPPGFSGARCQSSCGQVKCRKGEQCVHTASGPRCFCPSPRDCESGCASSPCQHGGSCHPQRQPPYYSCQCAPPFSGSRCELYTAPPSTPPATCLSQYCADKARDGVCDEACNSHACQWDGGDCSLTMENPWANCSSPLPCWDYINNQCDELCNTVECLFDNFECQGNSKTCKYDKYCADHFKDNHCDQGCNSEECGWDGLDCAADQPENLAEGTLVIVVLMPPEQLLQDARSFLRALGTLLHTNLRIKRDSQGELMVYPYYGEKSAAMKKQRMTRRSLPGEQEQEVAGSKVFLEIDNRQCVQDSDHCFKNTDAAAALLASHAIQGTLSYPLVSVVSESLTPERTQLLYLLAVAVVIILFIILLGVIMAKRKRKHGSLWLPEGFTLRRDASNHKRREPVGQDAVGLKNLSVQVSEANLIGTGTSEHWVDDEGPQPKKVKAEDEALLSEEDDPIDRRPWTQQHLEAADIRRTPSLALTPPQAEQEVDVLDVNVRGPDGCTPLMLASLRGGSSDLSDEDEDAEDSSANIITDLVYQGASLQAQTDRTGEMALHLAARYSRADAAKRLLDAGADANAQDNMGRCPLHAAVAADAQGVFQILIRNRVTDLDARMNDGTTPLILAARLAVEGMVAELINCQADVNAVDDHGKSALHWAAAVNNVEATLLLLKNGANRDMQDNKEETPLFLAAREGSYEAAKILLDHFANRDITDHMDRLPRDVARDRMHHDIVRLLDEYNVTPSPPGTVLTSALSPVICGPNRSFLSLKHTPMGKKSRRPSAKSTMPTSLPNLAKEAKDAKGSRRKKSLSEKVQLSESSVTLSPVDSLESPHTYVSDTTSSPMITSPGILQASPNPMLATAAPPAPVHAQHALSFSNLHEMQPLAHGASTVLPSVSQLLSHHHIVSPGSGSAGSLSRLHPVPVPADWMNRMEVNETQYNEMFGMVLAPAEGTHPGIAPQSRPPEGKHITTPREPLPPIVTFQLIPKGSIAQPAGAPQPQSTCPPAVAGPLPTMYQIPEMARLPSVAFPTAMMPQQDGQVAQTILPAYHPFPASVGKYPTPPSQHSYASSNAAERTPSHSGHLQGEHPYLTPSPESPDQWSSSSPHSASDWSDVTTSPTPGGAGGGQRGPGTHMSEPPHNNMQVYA

SMILES	composite z-score [1]	composite z-score [2]	composite z-score [3]	composite z-score [4]	composite z-score [5]	composite z-score [6]	composite z-score [7]	z-score [8]	composite z-score [9]	composite z-score [10]	composite z-score [11]	z-score [12]	z-score [13]	z-score [14]	composite z-score [15]	z-score [16]	composite z-score [17]	composite z-score [18]	composite z-score [19]	composite z-score [20]
Cc1cccc([C@H]2C[C@H]3C(Br)=C[C@@]2(CO)C(=O)[C@]32CO2)c1	-0.053	-0.65	-0.125	0.0924	-0.368	0.131	0.708	1.46 (inactive)	0.275	-0.0994	0.378	-1.54 (inactive)	-2.89 (inactive)	-0.75 (inactive)	2.39	-0.316 (inactive)	-0.114	0.783	0.353	-0.219
COC(=O)c1ccc(OC)c(/C=C\CC(OC(=O)c2ccncc2)c2ccccc2)c1 (stereo not given)	-0.273	0.285	-0.107	0.257	0.481	-0.106	-0.0115	-1.97 (inactive)	0.0754	0.0514	0.264	-2.64 (inactive)	-2.43 (inactive)	-0.0389 (inactive)	0.179	1.27 (inactive)	-0.0851	0.66	0.0482	-0.0286
COC(=O)[C@@]1(Cc2ccc(F)cc2)[C@H]2c3cc(C(=O)N(C)C)n(Cc4cccc5ccccc45)c3C[C@H]2CN1C(=O)c1ccccc1	1.84	1.71	0.398	1.16	0.77	1.13	1.33	0.255 (inactive)	0.697	0.727	-0.72	1.43 (inactive)	1.54 (inactive)	2.69 (inactive)	4.03	-1.15 (inactive)	0.323	-0.192	-0.0287	0.0776
C=CCOC(=O)[C@@H]1[C@H]2C(=O)O[C@H](c3ccccc3)[C@H](c3ccccc3)N2[C@H](c2ccc(OCCOC(=O)[C@H]3C[C@H]4C(=O)N[C@@H](CCCCN(C)C)C(=O)N4[C@H]3c3cccc(OCCO)c3)cc2)[C@@]12C(=O)Nc1ccccc12	1.24	0.596	0.031	-0.629	-1.13	1.96	0.815	1.02 (inactive)	-0.651	-0.166	0.831	-0.292 (inactive)	1.12 (inactive)	0.171 (inactive)	0.729	-0.0426 (inactive)	0.0897	0.221	-0.414	-0.0039
COc1ccc(CCNC(=O)[C@@H]2c3ccccc3C(=O)N(Cc3cc(F)cc(C(F)(F)F)c3)[C@H]2c2ccc(CO)cc2)cc1	1.65	0.705	0.272	0.235	0.158	1.17	0.975	-1.36 (inactive)	2.49	-0.251	1.54	-0.0253 (inactive)	-0.131 (inactive)	0.142 (inactive)	2.21	1.02 (inactive)	0.159	0.415	0.195	0.179
COCCCNC(=O)[C@@]1(Cc2ccccc2I)c2ccccc2C(=O)N(Cc2ccccc2C(F)(F)F)[C@H]1c1ccc(CO)cc1	0.088	0.395	-0.0232	-0.283	-1.01	0.988	1.05	-1.78 (inactive)	0.341	0.0826	1.4	-0.784 (inactive)	0.25 (inactive)	0.437 (inactive)	2.47	-0.627 (inactive)	-0.0654	-0.473	0.03	-0.291
CCOC(=O)C[C@H]1[C@H](OC(=O)Cc2ccc3c(c2)OCO3)[C@@H](NC(=O)CC(C)C)c2cc(OCCCO)ccc2N1C(=O)c1ccc2ccccc2n1	-0.306	1.01	0.0435	0.43	0.834	1.01	0.518	-3.21 (inactive)	0.376	-0.344	0.516	-0.0651 (inactive)	-0.943 (inactive)	-0.0443 (inactive)	0.452	0.431 (inactive)	-0.145	0.988	0.647	-0.178
COC(=O)C(CC#Cc1ccc2c(c1)[C@]1(C(=O)N2)[C@H](C(N)=O)[C@H]2C(=O)O[C@H](c3ccccc3)[C@H](c3ccccc3)N2[C@@H]1c1ccccc1OCCO)C(=O)OC	0.29	1.81	-0.0122	0.765	-0.21	1.67	1.4	1.69 (inactive)	-0.275	-0.0994	1.56	2.79 (inactive)	0.943 (inactive)	5.37 (inactive)	3.13	1.12 (inactive)	-0.075	0.877	0.576	0.0167
CCOC(=O)C1=CCC(c2cccn2C(=O)OC(C)(C)C)N(S(=O)(=O)c2ccc(C)cc2)C1 (stereo not given)	1.3	0.42	0.0267	0.243	0.884	1.7	1.18	-2.99 (inactive)	0.67	1.07	1.48	-0.0556 (inactive)	0.69 (inactive)	0.382 (inactive)	3.36	-0.0304 (inactive)	0.194	0.205	1	-0.0004
C=CCNC(=O)[C@H]1[C@@H]2C(=O)O[C@@H](c3ccccc3)[C@@H](c3ccccc3)N2[C@@H](c2ccc(OCCO)cc2)[C@]12C(=O)N(C(=O)OCCOC)c1ccc(C#CCC(C(=O)OC)C(=O)OC)cc12	1.55	0.948	0.18	1.1	0.881	1.63	1.19	0.9 (inactive)	0.725	1.58	1.54	2.06 (inactive)	1.07 (inactive)	6.82 (inactive)	3.45	-0.0319 (inactive)	0.771	1.42	1.08	0.315
